{"source": "PubChem BioAssay (NCATS)", "note": "Inconclusive results are not listed. Active and inactive are the calls of the source. Calls follow the shape of the dose curve; as a rule, active = well fitted cell-killing curve with a large enough effect; inconclusive = small, poorly fitted or top-dose-only effect, or effect the other way; inactive = no such curve, though single readings can be large or run the other way. Potency is read from the fitted curve at half-maximal effect."}
{"experiment": "Quantitative High-Throughput drug screen in 47 multiple myeloma cell lines against the NCATS MIPE library collection: KMS20_JCRB cell viability assay (AID 1918973); also: nearly all actives have a fitted effect of over 45% in size", "details": "CellTiter-Glo ATP, 48 h; series mostly up to 45.8 µM; viability (% of DMSO): at the top concentration", "in_short": "(§1)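 Luminescent ATP measurement with CellTiter-Glo gives viability, scaled between DMSO-only wells (100%) and media-only wells (0%). Cells, 500 per well, faced library compounds for 48 hours at 37C.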"}
{"molecule": "COC(=O)Nc1nc2ccc(C(=O)c3ccccc3)cc2[nH]1", "Potency": "1.32 µM (active)"}
{"molecule": "COc1cc2c(Nc3ccc(Br)cc3F)ncnc2cc1OCC1CCN(C)CC1", "Potency": "9.35 µM (active)"}
{"molecule": "CCOC(=O)c1ccc(C#Cc2ccc3c(c2)C(C)(C)CCS3)nc1", "viability (% of DMSO)": "129% (inactive)"}
{"molecule": "CNC1CCCN(c2c(F)cc3c(=O)c(C(=O)O)cn(C4CC4)c3c2OC)C1", "note": "(stereo not given)", "viability (% of DMSO)": "104% (inactive)"}
{"molecule": "CNS(=O)(=O)Cc1ccc2[nH]cc(CCN(C)C)c2c1", "viability (% of DMSO)": "111% (inactive)"}
{"molecule": "NC(=O)c1cccnc1", "viability (% of DMSO)": "115% (inactive)"}
{"molecule": "CNS(=O)(=O)CCc1ccc2[nH]cc(C3CCN(C)CC3)c2c1", "Potency": "0.935 µM (active)"}
{"molecule": "N[C@@H](Cc1ccc(O)c(O)c1)C(=O)O", "viability (% of DMSO)": "124% (inactive)"}
{"molecule": "CNC(=O)c1cc(Oc2ccc(NC(=O)Nc3ccc(Cl)c(C(F)(F)F)c3)cc2)ccn1", "Potency": "16.6 µM (active)"}
{"molecule": "Nc1ccc(S(=O)(=O)Nc2ccccn2)cc1", "viability (% of DMSO)": "107% (inactive)"}
{"molecule": "CC(C)(C#N)c1cc(Cn2cncn2)cc(C(C)(C)C#N)c1", "viability (% of DMSO)": "98.1% (inactive)"}
{"molecule": "NS(=O)(=O)c1cc2c(cc1Cl)NC(C(Cl)Cl)NS2(=O)=O", "note": "(stereo not given)", "viability (% of DMSO)": "115% (inactive)"}
{"molecule": "CCCOc1ccc(C(=O)OCCN(CC)CC)cc1N", "viability (% of DMSO)": "92.6% (inactive)"}
{"molecule": "CC[C@H](NC(C)C)[C@H](O)c1ccc(O)c2[nH]c(=O)ccc12", "viability (% of DMSO)": "141% (inactive)"}
{"molecule": "NC(=O)c1cccc(N)c1", "viability (% of DMSO)": "85.4% (inactive)"}
{"molecule": "CC(C)C1CCC(C(=O)N[C@H](Cc2ccccc2)C(=O)O)CC1", "note": "(stereo not given in full)", "viability (% of DMSO)": "113% (inactive)"}
{"molecule": "CCCCCCNC(=O)n1cc(F)c(=O)[nH]c1=O", "viability (% of DMSO)": "129% (inactive)"}
{"molecule": "CC(=O)CC(c1ccccc1)c1c(O)c2ccccc2oc1=O", "note": "(stereo not given)", "viability (% of DMSO)": "110% (inactive)"}
{"molecule": "NC(=O)N1c2ccccc2CC(=O)c2ccccc21", "viability (% of DMSO)": "86.1% (inactive)"}
{"molecule": "C[C@]12C=CC(=O)C=C1CC[C@@H]1[C@@H]2C(=O)C[C@@]2(C)[C@H]1CC[C@]2(O)C(=O)CO", "Potency": "0.129 µM (active)"}
{"experiment": "Quantitative High-Throughput drug screen in 47 multiple myeloma cell lines against the NCATS MIPE library collection: KMS21BM_JCRB cell viability assay (AID 1918974)", "details": "ATP luminescence, 48 h; viability: at 45.8 µM (top of the series)", "in_short": "as §1"}
{"molecule": "COc1cc2c(Nc3ccc(Br)cc3F)ncnc2cc1OCC1CCN(C)CC1", "viability": "385% (inactive)"}
{"molecule": "CC(C(=O)O)c1ccc2c(c1)CC(=O)c1ccccc1S2", "note": "(stereo not given)", "Potency": "264 nM (active)"}
{"molecule": "NC(N)=NC(N)=NCCc1ccccc1", "Potency": "3320 nM (active)"}
{"molecule": "Cc1nnc(NS(=O)(=O)c2ccc(N)cc2)s1", "Potency": "418 nM (active)"}
{"molecule": "Nc1ccc(S(=O)(=O)Nc2ccccn2)cc1", "viability": "144% (inactive)"}
{"molecule": "NS(=O)(=O)c1cc2c(cc1Cl)NC(C(Cl)Cl)NS2(=O)=O", "note": "(stereo not given)", "viability": "204% (inactive)"}
{"molecule": "Cc1ncc([N+](=O)[O-])n1CCO", "viability": "128% (inactive)"}
{"molecule": "COc1cc(NS(=O)(=O)c2ccc(N)cc2)nc(OC)n1", "viability": "110% (inactive)"}
{"molecule": "CCCCCCNC(=O)n1cc(F)c(=O)[nH]c1=O", "Potency": "332 nM (active)"}
{"molecule": "Cc1noc(NS(=O)(=O)c2ccc(N)cc2)c1C", "viability": "120% (inactive)"}
